Counter-ions that a name gives are not always drawn.
Test system: Saccharomyces cerevisiae
Experiment: fraction of cells in G1 phase (DNA content, flow cytometry); higher = more cells with unreplicated DNA (G1 delay)
Details: temperature: 30 C; YPD; JTY2953 pdr5 snq2 (sensitized); drug added to: cultures diluted from stationary phase; 6-7 h
Method in brief: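 For the G1 fraction, the Dean-Jett-Fox G1 peak area was divided by the sum of the G1 and G2/M areas. S. cerevisiae in YPD at 30°C received library drugs and was fixed 6–7 h later for sensitized JTY2953 (diluted 1∶200 from overnight, final 20 µg/ml), 6 h later for dividing JTY2953, or 4.33 h later for BY4741. Fixed cells were stained with SYTOX Green and 10,000 events recorded by flow cytometry.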

Row | Compound | fraction of cells in G1 phase
1 | O=C(CCNNC(=O)c1ccncc1)NCc1ccccc1 [Nialamide] (67.0359 µM) | 0.512
2 | CN(C)CCN1C(=O)c2ccccc2N(C)c2ccccc21 [Dibenzepine HCl] (67.7077 µM) | 0.479
3 | Cn1c(=O)c2[nH]cnc2n(C)c1=O [Aminophylline] (111.008 µM) | 0.49
4 | C=C1CC[C@H](O)C/C1=C/C=C1\CCC[C@]2(C)[C@@H]([C@H](C)CCCC(C)(C)O)CC[C@@H]12 [Calcifediol] (49.9188 µM) | 0.545
5 | COc1ccc2[nH]c([S+]([O-])Cc3ncc(C)c(OC)c3C)nc2c1 (stereo not given) [Omeprazole] (57.9 µM) | 0.486
6 | Nc1c2c(nc3ccccc13)CCCC2 [Tacrine HCl] (100.873 µM) | 0.541
7 | CCN(Cc1ccncc1)C(=O)C(CO)c1ccccc1 (stereo not given) [Tropicamide] (70.3331 µM) | 0.521
8 | COCCOC(=O)C1=C(C)NC(C)=C(C(=O)OC(C)C)C1c1cccc([N+](=O)[O-])c1 (stereo not given) [Nimodipine] (47.7954 µM) | 0.521
9 | CCN(CC)CC(=O)Nc1c(C)cccc1C [Lidocaine] (73.8552 µM) | 0.499
10 | CCN[C@H]1C[C@H](C)S(=O)(=O)c2sc(S(N)(=O)=O)cc21 [Dorzolamide] (61.6443 µM) | 0.499
11 | COc1ccc2c3c1O[C@H]1C[C@@H](O)C=C[C@@]31CCN(C)C2 [Galanthamine HBr] (69.5987 µM) | 0.538
12 | O=C(NCCO[N+](=O)[O-])c1cccnc1 [Nicorandil] (94.7066 µM) | 0.516
13 | Nc1nc2ccc(OC(F)(F)F)cc2s1 [Riluzole HCl] (85.3967 µM) | 0.551
14 | CC[C@H]1OC(=O)[C@H](C)[C@@H](O[C@H]2C[C@@](C)(OC)[C@@H](O)[C@H](C)O2)[C@H](C)[C@@H](O[C@@H]2O[C@H](C)C[C@H](N(C)C)[C@H]2O)[C@](C)(O)C[C@@H](C)CN(C)[C@H](C)[C@@H](O)[C@]1(C)O [Azithromycin] (26.7021 µM) | 0.471
15 | CC(C)n1c(/C=C/[C@@H](O)C[C@@H](O)CC(=O)O)c(-c2ccc(F)cc2)c2ccccc21 [Fluvastatin Na] (48.6053 µM) | 0.464
16 | CCCc1cc(C(N)=S)ccn1 [Prothionamide] (110.943 µM) | 0.482
17 | CC(C(=O)O)c1cccc(Oc2ccccc2)c1 (stereo not given) [Fenoprofen] (82.5501 µM) | 0.502
18 | CC[C@H]1OC(=O)[C@H](C)[C@@H](O[C@H]2C[C@@](C)(OC)[C@@H](O)[C@H](C)O2)[C@H](C)[C@@H](O[C@@H]2O[C@H](C)C[C@H](N(C)C)[C@H]2O)[C@](C)(OC)C[C@@H](C)C(=O)[C@H](C)[C@@H](O)[C@]1(C)O [Clarithromycin] (26.7389 µM) | 0.489
19 | Nc1nc2c(ncn2COC(CO)CO)c(=O)[nH]1 [Ganciclovir] (78.3591 µM) | 0.451
20 | N=C(N)N1CCc2ccccc2C1 [Debrisoquin sulfate] (114.132 µM) | 0.513
21 | CC(=O)OCC[N+](C)(C)C [Acetylcholine Cl] (136.789 µM) | 0.483
22 | CS(=O)(=O)c1ccc(C2=C(c3ccccc3)C(=O)OC2)cc1 [Rofecoxib] (63.6208 µM) | 0.536
23 | Cc1c(C)c2c(c(C)c1O)CCC(C)(COc1ccc(CC3SC(=O)NC3=O)cc1)O2 (stereo not given) [Troglitazone] (45.2949 µM) | 0.591
24 | CC#CCC(C)[C@H](O)/C=C/[C@@H]1[C@H]2C/C(=C/CCCC(=O)O)C[C@H]2C[C@H]1O (stereo not given in full) [Iloprost] (55.4788 µM) | 0.481
25 | NC12CC3CC(CC(C3)C1)C2 [Amantadine HCl] (106.553 µM) | 0.505
26 | CC(C)(CO)[C@@H](O)C(=O)NCCC(=O)O [Pantothenic acid] (91.2244 µM) | 0.484
27 | COC(=O)N[C@H](C(=O)N[C@@H](Cc1ccccc1)[C@@H](O)CN(Cc1ccc(-c2ccccn2)cc1)NC(=O)[C@@H](NC(=O)OC)C(C)(C)C)C(C)(C)C [Atazanavir] (28.3739 µM) | 0.525
28 | CN(C)CCC=C1c2ccccc2CCc2ccccc21 [Amitriptyline HCl] (63.7146 µM) | 0.418
29 | COC(=O)c1ccccc1O [Methyl salicylate] (131.448 µM) | 0.513
30 | CCN(CC)CCCC(C)Nc1ccnc2cc(Cl)ccc12 (stereo not given) [Chloroquine phosphate] (62.5232 µM) | 0.469

— the supplement of paper PMC3342239
